Shown are actives, neighbours in structure and some others; about 3.1% of the full set was active somewhere.
A549 viability: kills or reduces viability of A549 cells in Nrf2 counter-screen; A549 ARE-Fluc cells, CellTiter-Fluor viability, 18-24 h; Potency, µM (highest dose often 46 µM), without a hit: top-dose activity change, negative = cytotoxicity, actives largely listed as inhibitors; 390,000 tested, 0.16% active; AID 504648; also: % is scaled to controls: 0 for no effect and ±100 for the full control effect
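A549 ARE_Fluc cells in 5% FBS OPTI-MEM were exposed to compounds in concentration-response for 18-24 h at 37 deg C. Viability was read by CellTiter-Fluor fluorescence (Ex 405/Em 525) after 30 min, before the luciferase read.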
TrxR1 substrate: substrates of rat thioredoxin reductase 1; O89049; purified TrxR1 substrate turnover, NADPH consumption readout; Potency, µM (series often up to 114 µM), without a hit: top-dose activity change, negative = substrate turnover; 390,000 tested, 0.01% active; also: % is scaled to controls: 0 for no effect and ±100 for the full control effect; nearly all actives have a fitted effect of over 50% in size
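Rat TrxR1, dispensed at 90 nM, was prereduced with 400 uM NADPH (final) for 5 min at ~22 deg C, then incubated with compound 15 min before 400 uM selenite. A first-read NADPH fluorescence drop versus no-compound background flagged substrates.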
mIDH1 inhibitor: human IDH1 R132H inhibition; IDH1-R132H enzyme, NADPH consumption, diaphorase/resazurin fluorescence; 390,000 tested, 0.093% active; Potency, µM (doses to about 76.6 µM), for the others: at the highest dose activity change, negative = inhibition, usual class: inhibitors; also: % is scaled to controls: 0 for no effect and ±100 for the full control effect; nearly all actives have a fitted effect of over 65% in size
Target sequence (O75874 whole entry R132H, stated change not applied): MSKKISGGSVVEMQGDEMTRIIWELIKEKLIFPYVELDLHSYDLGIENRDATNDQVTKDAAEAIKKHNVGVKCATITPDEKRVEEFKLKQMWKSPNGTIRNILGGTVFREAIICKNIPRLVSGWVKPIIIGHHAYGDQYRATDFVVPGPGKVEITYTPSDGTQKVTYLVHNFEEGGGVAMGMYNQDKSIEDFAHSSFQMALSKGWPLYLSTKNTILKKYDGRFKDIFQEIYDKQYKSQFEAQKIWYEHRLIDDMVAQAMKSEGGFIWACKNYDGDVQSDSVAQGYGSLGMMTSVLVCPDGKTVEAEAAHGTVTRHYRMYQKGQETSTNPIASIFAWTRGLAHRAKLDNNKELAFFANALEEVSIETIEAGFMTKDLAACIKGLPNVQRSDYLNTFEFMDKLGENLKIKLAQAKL
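IDH1-R132H (0.5 ug/mL) preincubated 30 min with compound, then NADPH (0.016 mM) and alpha-KG (2 mM) added; 80 min at RT, pH 7.5. Remaining NADPH coupled via diaphorase/resazurin to fluorescence (540/590 nm); concentration-response curves normalized to no-enzyme control.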
TrxR1 inh: blocks rat thioredoxin reductase 1. O89049. AID 588453. Potency, µM (highest dose often 114 µM), inactives show top-dose activity change, negative = inhibition, hits mostly inhibitors. recombinant rTrxR1, NADPH fluorescence consumption, selenite substrate. 390,000 tested, 1% active; also: % is scaled to controls: 0 for no effect and ±100 for the full control effect; nearly all actives have a fitted effect of over 65% in size
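Rat TrxR1 (90 nM in the dispensed reagent) was pre-reduced with 400 uM NADPH for 5 min at room temperature, then incubated with compound for 15 min. After 400 uM selenite was added, NADPH fluorescence (Ex 340/Em 450 nm) was followed for 8 min.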
Nrf2 inh: inhibitors of Nrf2 signaling; A549 ARE-Fluc reporter, luciferase luminescence, 18-24 h; Potency, µM (highest dose often 46 µM), for inactives: top-dose activity change, negative = inhibition, usual class: inhibitors; AID 504444; 360,000 tested, 2.1% active; also: % is scaled to controls: 0 for no effect and ±100 for the full control effect; nearly all actives have a fitted effect of over 60% in size
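Nrf2 function is reported as luminescence of an ARE-controlled luciferase in A549 cells. Compounds were tested at several concentrations, and a CellTiter-Fluor read on the same wells flagged cytotoxicity.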
Mito fusion act: mitochondrial division inhibition or fusion activation; 320,000 tested, 0.23% active; AID 485298; Potency, µM (titrated, usually from 46.1 µM), for the others: top-dose growth rescue (activation), most hits filed as activators; S. cerevisiae fusion-defective mutant growth rescue, CellTiterGlo 48 h; also: % of control where 0% means no effect; nearly all actives have a fitted effect of over 45% in size
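S. cerevisiae fusion-defective temperature-sensitive mutants (e.g. fzo1-1, mgm1-5) grown 48 h at 37C in YPEG (ethanol/glycerol non-fermentable) medium with 23 nl compound per well; growth rescue read as CellTiterGlo luminescence.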
Numbers without * were called inactive; [ ] = dose if it differs, or a comment. Calls follow the shape of the dose curve; as a rule, active = well fitted curve in the direction sought with a large enough effect; inconclusive = small, poorly fitted or top-dose-only effect, or another doubt; inactive = no such curve, though single readings can be large; an effect the other way counts as inactive or inconclusive. Potency is read from the fitted curve at half-maximal effect.

Results for COc1ccc2c(=O)cc(-c3ccncc3)oc2c1OC ?
A549 viability: -20%; TrxR1 substrate: -9%; mIDH1 inhibitor: 2%; TrxR1 inh: 6%; Nrf2 inh: 16µM*

How did FC(F)(F)c1cc(-c2ccccc2)nc2cc(-c3ccccc3)nn12 do in these assays?
A549 viability: -1%; TrxR1 substrate: 18%; mIDH1 inhibitor: 5%; TrxR1 inh: 24%; Nrf2 inh: 25%

How did CCOc1ccc(C(C)=O)cc1N1C(=O)C2C3C=CC(O3)C2C1=O (stereo unspecified) do in these assays?
A549 viability: -2%; TrxR1 substrate: 7%; mIDH1 inhibitor: -1%; TrxR1 inh: 3.2µM*; Nrf2 inh: -21%; Mito fusion act: -1%

What do the screens show for `O=C(/C=C/c1ccccc1)NC(NC(=S)Nc1cccc(Cl)c1)C(Cl)(Cl)Cl` (stereo unspecified)?
A549 viability: inconclusive; TrxR1 substrate: 0%; mIDH1 inhibitor: -4%; TrxR1 inh: 1%; Nrf2 inh: 7.3µM*; Mito fusion act: -1%

What do the screens show for `O=C(NC(=S)Nc1ccc(N2CCOCC2)c(Cl)c1)c1cncc(Br)c1`?
A549 viability: 11%; TrxR1 substrate: -15%; mIDH1 inhibitor: -4%; TrxR1 inh: inconclusive; Nrf2 inh: -4%; Mito fusion act: -3%

What do the screens show for `Cc1cc(/C=C2/SC(=S)N(c3cccc(C(F)(F)F)c3)C2=O)c(C)n1-c1cccnc1`?
A549 viability: inconclusive; TrxR1 substrate: -6%; mIDH1 inhibitor: -1%; TrxR1 inh: -6%; Nrf2 inh: 5.8µM*

What do the screens show for `Cc1ccc(C)c(NC(=O)Cn2cnc3nc4c(cc3c2=O)CCCC4)c1`?
A549 viability: -19%; TrxR1 substrate: 10%[57.1 µM]; mIDH1 inhibitor: 17%; TrxR1 inh: 24%[57.1 µM]

Results for O=C(OCC(=O)c1cccs1)c1ccccc1 ?
A549 viability: -3%; TrxR1 substrate: 9%; mIDH1 inhibitor: -1%; TrxR1 inh: 11%; Nrf2 inh: inconclusive; Mito fusion act: 3%

What do the screens show for `CC(=O)N(C)c1ccc(OCC(O)Cn2c3ccc(Cl)cc3c3cc(Cl)ccc32)cc1` (stereo unspecified)?
A549 viability: inconclusive; TrxR1 substrate: 9%; mIDH1 inhibitor: 7%; TrxR1 inh: 32%; Nrf2 inh: 21µM*; Mito fusion act: -14%

What do the screens show for `Cc1nn(C)cc1CN(C)C(=O)c1nn2c(c1Cl)NC(c1cccs1)CC2C(F)(F)F` (stereo unspecified)?
A549 viability: -5%; TrxR1 substrate: 7%[57.1 µM]; mIDH1 inhibitor: 7%; TrxR1 inh: 3%; Nrf2 inh: 16µM*; Mito fusion act: 0%

What do the screens show for `O=C(c1ccc(F)cc1)N1CCCN(c2nc(-c3ccccc3)ns2)CC1`?
A549 viability: 2%; TrxR1 substrate: -1%; mIDH1 inhibitor: 7%; TrxR1 inh: 7%; Nrf2 inh: -4%; Mito fusion act: 2%

How did CSc1cccc(NS(=O)(=O)c2cn(C)cn2)c1 do in these assays?
A549 viability: 11%; TrxR1 substrate: -4%; mIDH1 inhibitor: 9%; TrxR1 inh: 50µM*; Nrf2 inh: -7%; Mito fusion act: 5%

What do the screens show for `Cc1nn2c(=O)cc(COc3ccc(/C=C(\C#N)C(=O)Nc4ccccc4)cc3Cl)nc2s1`?
A549 viability: 0%; TrxR1 substrate: 6%; mIDH1 inhibitor: -5%; TrxR1 inh: 17%; Nrf2 inh: 7%

Results for O=C(CC(Nc1ccc(Cl)cc1Cl)C(=O)O)c1ccccc1 (stereo unspecified) ?
A549 viability: -3%; TrxR1 substrate: 1%; mIDH1 inhibitor: -4%; TrxR1 inh: 25µM*; Nrf2 inh: 4%; Mito fusion act: -5%

What do the screens show for `Cc1ccc(NS(=O)(=O)c2cc3c(cc2N(C)C)NC(=O)CC3)cc1C`?
A549 viability: 4%; Nrf2 inh: -4%

What do the screens show for `CCCCn1c(-c2nonc2N)nc2ccccc21`?
A549 viability: -20%; TrxR1 substrate: -3%; mIDH1 inhibitor: 14%; TrxR1 inh: 3%; Nrf2 inh: 15µM*; Mito fusion act: -4%
